Measurements: PubChem BioAssay AID2320 (National Center for Advancing Translational Sciences (NCATS), 2010)
Records with an inconclusive call do not appear. Active and inactive are the calls of the source. The call rests on the fitted dose curve.

experiment: A qHTS for Small Molecule Inhibitors of Shiga Toxin (Confirmatory); conditions: Cell-based Shiga toxin protection reporter assay; series mostly up to 38.3 µM; further: nearly all actives have a fitted effect of over 75% in size
Potency means the concentration at half of the fitted maximal effect.

Structure (SMILES) | Potency
CNC(=O)CSc1nnc(-c2cc(C)cc(C)c2)o1 | inactive
COc1ccc(/C=C/c2nnc(NC(=O)CSc3ccc(Cl)cc3)s2)cc1 | 11.3 µM (active)
CC1CCCC(C)N1C(=O)Cn1nnc(-c2ccccc2)n1 (stereo not drawn) | inactive
CCOC(=O)c1[nH]c2ccc(OC)cc2c1NC(=O)C(C)N1CCC2(CC1)OCCO2 (stereo not drawn) | inactive
O=C(O)Cc1ccc2oc(-c3ccccn3)nc2c1 | 12.6 µM (active)
CCCCC1(C)Nc2ccccc2-c2nc3ccccc3n21 (stereo not drawn) | 12.6 µM (active)
Cc1cccc(NC(=O)C2CCCC2)c1 | 0.0252 µM (active)
O=C(Nc1cccc(-c2csc(Nc3ccc(Cl)cc3)n2)c1)c1ccccc1 | 6.34 µM (active)
Cc1c(C(=O)Nc2nc3ccccc3[nH]2)oc2ccc(Br)cc12 | 11.3 µM (active)
CON(C)S(=O)(=O)c1cccc(C(=O)NC2CCSc3ccccc32)c1 (stereo not drawn) | inactive
COc1ccccc1CNc1nc2ccccc2n1CCN1CCCCC1 | inactive
COC(=O)c1ccc(-c2ncc(-c3cccc4ccccc34)o2)cc1 | 7.11 µM (active)
COc1cccc(C(C(=O)NC2CCCC2)N(C(=O)c2ccco2)C2CC2)c1OC (stereo not drawn) | 8.95 µM (active)
COc1ccc(C2C(C#N)=C(C)NC3=C2C(=O)CC(C)(C)C3)c(OC)c1 (stereo not drawn) | inactive
O=C(CCN1C(=O)c2cccc3cccc(c23)C1=O)NC1CCS(=O)(=O)C1 (stereo not drawn) | inactive
COc1ccc2nc3cc(Cl)ccc3c(NCCCN3CCN(CCCNc4c5ccc(Cl)cc5nc5ccc(OC)cc45)CC3)c2c1 | inactive
Cc1nc(N2CCN(C(=O)c3ccco3)CC2)nc2c1C(=O)CCC2 | 6.34 µM (active)
Cc1cc(NC(=O)CSc2nc3ccsc3c(=O)n2Cc2ccccn2)n[nH]1 | 25.2 µM (active)
Cc1cc(Cl)ccc1NC(=O)CN1CCC(C(O)(c2ccccc2)c2ccccc2)CC1 | inactive

Structure (SMILES) | Potency
NNC(=O)c1ccc(NS(=O)(=O)c2ccc(Br)cc2)cc1 | inactive
CN(C)S(=O)(=O)c1ccc(C(=O)Nc2ccc(CN3CCCC3)cc2)cc1 | 0.0283 µM (active)
Cc1ccc(CSc2nnc(CCCCCNC(=O)OC(C)(C)C)o2)cc1 | inactive
Cc1oncc1-c1csc(-c2ccccc2Cl)n1 | 7.98 µM (active)
CCn1cc(C(=O)NCc2ccccc2Cl)cn1 | inactive
Cc1ccc(NC(=O)C(C)N=C2NS(=O)(=O)c3ccccc32)cc1 (stereo not drawn) | 0.0005 µM (active)
COc1cc2c(c(OC)c1OC)-c1c(cc(OC)c(OC)c1OC)C[C@](C)(O)[C@@H](C)C2 | inactive
Cc1cc(N2CCCCCC2)nc(-c2ccccc2O)n1 | 17.9 µM (active)
Nc1cc(N)nc(SCC(=O)Nc2ccc(Br)cc2Cl)n1 | 11.3 µM (active)
CSc1nc(SCCO)c2sc3nc(-c4ccco4)c4c(c3c2n1)CC(C)(C)OC4 | inactive
COC(=O)c1ccc(NC(=O)Cc2ccc(F)cc2)cc1 | 5.65 µM (active)
O=C1C(Cl)=C(Nc2ccccc2)C(=O)c2ccccc21 | 3.18 µM (active)
Cc1c(NC(=O)c2ccc3c(c2)OCO3)cccc1-c1nc2ccccc2o1 | 20 µM (active)
CCNc1c(NC(=O)c2cccs2)c(=O)oc2ccccc12 | inactive
Cc1cccc(NC(=O)CCN2C(=O)c3ccccc3S2(=O)=O)c1C | 20 µM (active)
COC(=O)c1ccc(C)c(NC(=O)CCSc2ccc(Cl)cc2)c1 | inactive
CCN(CCn1cccn1)Cc1nc(-c2ccccc2)no1 | inactive
O=C(Sc1cccc2cccnc12)c1ccccc1Br | 8.95 µM (active)
COc1cccc(/C=C/C(=O)c2cccc([N+](=O)[O-])c2)c1OC | inactive
